Calls of active or inactive are those of the source.
What was measured:
[1] = test system: Human papillomavirus type 1a protein E7 (residues 44-93); experiment: small molecules binding HPV E7 44-93 – biochemical, small-molecule microarray, residues 44-93, 635 nm fluorescence, primary screen (AID 1108); details: fluorescence 635 nm, higher = more signal;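 also: E7 fragment applied at 1 µg/mL in TBST for 1 h at 4 C; score combines spot fluorescence with its signal to noise ratio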
[2] = hepatitis C replication reporter changes, two-sided – Huh7 cells, luciferase reporter, HCV replication inhibitor project, primary screen (AID 1109); details: Huh7 HCV replicon luciferase reporter, 48 h; higher = more signal;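 also: huh7 hepatoma cells harbouring a luciferase neomycin HCV replicon reporter; luciferase luminescence as measure of HCV replicon replication; test concentration not given here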
[3] = target: Left-right determination factor 2 (Homo sapiens) (UniProt O00292); experiment: small molecules binding LEFTY2 protein – biochemical, small-molecule microarray, 635 nm fluorescence scan, primary screen (AID 1110); details: higher = more signal
[4] = target: Calmodulin-1 (Homo sapiens) (UniProt P0DP23); experiment: small molecules binding calmodulin-1 with EGTA – biochemical, small-molecule microarray, Cy5-labelled CALM1, profiling panel (AID 1111); details: Cy5-CALM1 binding fluorescence, higher = more signal;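 also: labelled calmodulin applied in Tris saline Tween buffer holding calcium plus EGTA and DTT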
[5] = target: Calmodulin-1 (Homo sapiens) (UniProt P0DP23); experiment: small molecules binding Ca-loaded calmodulin-1 – biochemical, small-molecule microarray, Cy5-labelled CALM1, plus calcium, artefact control for SMM control-protein annotation, profiling panel (AID 1112); details: Cy5-CALM1 binding fluorescence, higher = more signal;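 also: score merges spot fluorescence with signal to noise from triplicate slides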
[6] = probe aWnt5a binding to arrayed compounds – biochemical, biotinylated probe, 635/667 nm fluorescence, primary screen (AID 1113); details: small-molecule microarray, higher = more signal;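 also: score merges 667 nm fluorescence intensity with signal-to-noise per printed feature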
[7] = probe aShh binding to arrayed compounds – biochemical, biotinylated probe, 635/667 nm fluorescence, primary screen (AID 1114); details: small-molecule microarray, higher = more signal;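 also: probe is biotin-labelled aShh protein from a stem cell growth factor screen; measures binding of labelled protein to compounds printed on the slide; score merges feature fluorescence at 667 nm with signal-to-noise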
[8] = probe aNog binding to arrayed compounds – biochemical, biotinylated probe, 635/667 nm fluorescence, primary screen (AID 1115); details: small-molecule microarray, higher = more signal;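 also: probe is biotinylated aNog protein used at 0.15 µg/mL for 1 h at 4 C; z-score combines 667 nm fluorescence of each spot with its signal to noise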
[9] = target: Torsin-1A-interacting protein 1 (Homo sapiens) (UniProt Q5JTV8); experiment: compound microarray binding of lysate hLAP1 – cell lysate, small-molecule microarray, COS7 lysate, 635/667 nm fluorescence, primary screen (AID 1116); details: 635 nm fluorescence, higher = more signal
[10] = target: Alpha-bungarotoxin (Bungarus multicinctus) (UniProt P60615); experiment: compounds binding labelled alpha-BTX control protein – biochemical, small-molecule microarray, Alexa647 label, 635/667 nm fluorescence, artefact control for SMM control protein annotation, profiling panel (AID 1117); details: alpha-BTX-A647 binding fluorescence, higher = more signal
Albumin (Bos taurus) = Albumin (Bos taurus) (UniProt P02769); experiment: compounds binding labelled BSA control protein – biochemical, small-molecule microarray, Alexa647 label, 635/667 nm fluorescence, artefact control for SMM control protein annotation, profiling panel (AID 1118); details: BSA-A647 binding, fluorescence 635 nm, higher = more signal;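 also: score merges 667 nm emission intensity and signal-to-noise per printed compound spot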
[11] = probe aXIP binding to arrayed compounds – biochemical, NeuroSMM set, 635/667 nm fluorescence, primary screen (AID 1119); details: small-molecule microarray, higher = more signal, called active from +8 up or from −8 down;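 also: probe is the protein aXip251-270 applied at 1 µg/mL to compound-printed slides; binding of probe to printed compounds measured as 667 nm fluorescence plus signal to noise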
[12] = probe aNOTCH3 binding on compound microarray – biochemical, small-molecule microarray, 635/667 nm fluorescence, primary screen (AID 1120); details: higher = more signal;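 also: probe is a biotin-tagged antibody raised against NOTCH3 rather than NOTCH3 protein; score merges spot fluorescence near 667 nm with spot signal to noise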
[13] = probe aNOTCH2 binding on compound microarray – biochemical, small-molecule microarray, 635/667 nm fluorescence, primary screen (AID 1121); details: higher = more signal;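 also: score merges feature fluorescence read at 667 nm with its signal to noise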
[14] = target: Carbonic anhydrase 2 (Homo sapiens) (UniProt P00918); experiment: compounds binding carbonic anhydrase 2 – biochemical, small-molecule microarray, Alexa647-labelled CAII, profiling panel (AID 1122); details: CAII-A647 binding fluorescence, higher = more signal
[15] = COS7 lysate on small-molecule microarray, probe aHis, 635 nm (AID 1123); details: COS7 cell lysate, fluorescence, higher = more signal;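 also: z-score combines 667nm fluorescence intensity with signal-to-noise per printed compound spot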
[16] = probe aLAP1 signal on lysate-treated microarray – cell lysate, small-molecule microarray, COS7 lysate, primary screen (AID 1124); details: probe aLAP1, fluorescence, higher = more signal;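 also: lysate comes from COS7 cells expressing LAP1 and is applied at 0.3 µg/mL; score merges spot fluorescence near 667 nm with signal-to-noise over triplicate slides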
Sam68 (KHDRBS1) = experiment: compounds binding KHDRBS1 protein – biochemical, small-molecule microarray, 635 nm fluorescence, primary screen (AID 1125); details: higher = more signal;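 also: score merges 667 nm channel intensity with signal to noise over triplicate slides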
[17] = test system: Chordin-like protein 2 (CHRDL2); experiment: compounds binding chordin-like 2 – biochemical, small-molecule microarray, 635 nm fluorescence, primary screen (AID 1126); details: fluorescence 635 nm, higher = more signal;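 also: printed compound slides probed with Chrdl2 protein at 4 µg/mL for 1 h at 4 C; score merges 667 nm emission intensity with signal to noise over three replicate slides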
[18] = target: Concanavalin-A (Canavalia ensiformis) (UniProt P02866); experiment: compounds binding concanavalin A lectin – biochemical, small-molecule microarray, Alexa647 label, 635 nm, artefact control for SMM control protein annotation, primary screen (AID 1127); details: ConA-A647 binding fluorescence, higher = more signal;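 also: z combines 667 nm emission intensity with signal-to-noise across three replicate slides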
Chain of Concanavalin-A (Canavalia ensiformis) (P02866 whole entry, looked up): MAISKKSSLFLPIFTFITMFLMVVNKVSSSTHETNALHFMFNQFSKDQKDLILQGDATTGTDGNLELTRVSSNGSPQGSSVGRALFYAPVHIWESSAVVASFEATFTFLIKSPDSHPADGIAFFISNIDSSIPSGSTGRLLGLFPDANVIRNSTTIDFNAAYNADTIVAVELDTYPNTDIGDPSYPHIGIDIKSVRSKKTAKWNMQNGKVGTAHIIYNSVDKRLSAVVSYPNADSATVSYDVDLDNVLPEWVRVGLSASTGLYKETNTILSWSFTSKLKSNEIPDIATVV

Chain of Albumin (Bos taurus) (P02769 whole entry, looked up): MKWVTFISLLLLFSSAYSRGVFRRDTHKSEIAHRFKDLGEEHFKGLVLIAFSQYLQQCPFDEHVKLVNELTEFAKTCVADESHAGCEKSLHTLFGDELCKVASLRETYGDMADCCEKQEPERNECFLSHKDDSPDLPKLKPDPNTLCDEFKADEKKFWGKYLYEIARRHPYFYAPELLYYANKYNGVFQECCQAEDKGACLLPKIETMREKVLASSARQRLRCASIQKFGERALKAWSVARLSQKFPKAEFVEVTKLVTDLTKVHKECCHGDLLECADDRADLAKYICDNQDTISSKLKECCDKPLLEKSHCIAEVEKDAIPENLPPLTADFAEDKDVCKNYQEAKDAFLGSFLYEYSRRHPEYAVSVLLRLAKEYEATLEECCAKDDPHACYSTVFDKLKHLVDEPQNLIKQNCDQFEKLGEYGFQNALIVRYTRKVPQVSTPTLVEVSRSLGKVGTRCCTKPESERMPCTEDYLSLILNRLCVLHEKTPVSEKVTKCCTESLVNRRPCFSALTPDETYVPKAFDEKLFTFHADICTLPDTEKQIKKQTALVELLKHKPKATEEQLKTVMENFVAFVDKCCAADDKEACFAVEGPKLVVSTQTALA
Chain of Left-right determination factor 2 (Homo sapiens) (O00292 whole entry, looked up): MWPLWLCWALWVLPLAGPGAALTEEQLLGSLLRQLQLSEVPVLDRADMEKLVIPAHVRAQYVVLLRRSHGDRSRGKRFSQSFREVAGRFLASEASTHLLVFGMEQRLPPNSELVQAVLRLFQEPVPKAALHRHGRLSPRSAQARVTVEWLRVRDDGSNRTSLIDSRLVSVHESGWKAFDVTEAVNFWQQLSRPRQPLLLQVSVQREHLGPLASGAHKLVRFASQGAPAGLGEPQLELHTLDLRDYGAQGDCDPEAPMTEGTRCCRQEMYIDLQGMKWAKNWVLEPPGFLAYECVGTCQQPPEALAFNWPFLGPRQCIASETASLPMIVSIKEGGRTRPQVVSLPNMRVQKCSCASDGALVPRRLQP
Chain of Alpha-bungarotoxin (Bungarus multicinctus) (P60615 whole entry, looked up): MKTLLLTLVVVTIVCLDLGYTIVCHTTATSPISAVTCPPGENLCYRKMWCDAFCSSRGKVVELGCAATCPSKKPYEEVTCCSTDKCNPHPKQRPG
Chain of Torsin-1A-interacting protein 1 (Homo sapiens) (Q5JTV8 whole entry, looked up): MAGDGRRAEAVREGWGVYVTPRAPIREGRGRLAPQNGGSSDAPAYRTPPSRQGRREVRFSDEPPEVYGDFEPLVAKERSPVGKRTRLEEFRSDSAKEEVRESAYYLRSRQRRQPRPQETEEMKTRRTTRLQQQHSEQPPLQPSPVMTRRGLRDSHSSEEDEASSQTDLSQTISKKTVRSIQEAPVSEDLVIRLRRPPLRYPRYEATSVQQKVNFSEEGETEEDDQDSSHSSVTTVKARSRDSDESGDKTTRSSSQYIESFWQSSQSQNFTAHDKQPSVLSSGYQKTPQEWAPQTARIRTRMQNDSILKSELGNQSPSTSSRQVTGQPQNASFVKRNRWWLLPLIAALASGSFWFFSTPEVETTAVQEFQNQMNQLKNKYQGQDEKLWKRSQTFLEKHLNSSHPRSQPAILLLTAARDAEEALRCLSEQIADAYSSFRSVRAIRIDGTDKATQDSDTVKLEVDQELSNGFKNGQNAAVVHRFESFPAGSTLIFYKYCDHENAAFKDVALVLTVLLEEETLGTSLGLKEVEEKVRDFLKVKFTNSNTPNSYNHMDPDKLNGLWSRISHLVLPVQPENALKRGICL

Compound | composite z-score [1] | z-score [2] | composite z-score [3] | composite z-score [4] | composite z-score [5] | composite z-score [6] | composite z-score [7] | composite z-score [8] | composite z-score [9] | composite z-score [10] | composite z-score (Albumin (Bos taurus)) | composite Z-score [11] | composite z-score [12] | composite z-score [13] | composite z-score [14] | composite z-score [15] | composite z-score [16] | composite z-score (Sam68 (KHDRBS1)) | composite z-score [17] | composite z-score [18]
O=C(CS)NCCCCCCNC(=O)[C@H]1C[C@H]2C(=O)NCC(=O)N2[C@H]1c1cccc(OCCO)c1 | 0.864 | 0.36 | 0.281 | 0.214 | 0.214 | 0.0079 | 0.123 | 0.113 | 0.469 | 1.36 | -0.509 | 0.54 (inactive) | 0.191 | -0.0995 | 0.458 | 1.37 | 0.122 | 0.221 | 0.283 | 0.966
COc1ccc([Si](C)(C)[C@H]2[C@H](CC(=O)N3CCC[C@H]3CO)O[C@@]3(C(=O)N(Cc4cccc(N5CCCCC5=O)c4)c4ccccc43)[C@@H]2C)cc1 | 1.3 | -2.54 | 0.854 | 0.733 | 0.222 | -0.101 | 0.396 | 0.381 | 1.06 | 1.22 | 0.342 | 0.433 (inactive) | -0.318 | -0.161 | 0.462 | 1.83 | 0.648 | 1.31 | 1.19 | 1.13
O=C1c2ccccc2[C@](Cc2ccccc2I)(C(=O)NCCN2CCOCC2)[C@H](c2ccc(CO)cc2)N1Cc1ccccc1C(F)(F)F | 1.4 | -2.44 | -0.325 | 0.799 | 0.492 | -0.0721 | -0.221 | -0.43 | 0.598 | 0.787 | 0.543 | -0.0238 (inactive) | -0.0014 | -0.0771 | 0.594 | 2.09 | 0.329 | 1.29 | -0.408 | 1.13
COc1ccc(C(=O)Nc2ccc(CN3C(=O)[C@@]4(O[C@@H](CC(=O)N(CCO)Cc5ccccc5)[C@H]([Si](C)(C)c5ccc(OC)cc5)[C@H]4C)c4ccccc43)cc2)cc1 | -0.471 | -3.92 | 0.444 | 0.655 | -0.0779 | -0.14 | -0.341 | -0.31 | 0.121 | 0.331 | 0.469 | 0.226 (inactive) | -0.222 | -0.172 | 0.294 | 0.678 | -0.294 | 0.0422 | 1.01 | 1.1
COc1ccc([Si](C)(C)[C@@H]2[C@@H](CC(=O)N3Cc4ccccc4C[C@H]3CO)O[C@]3(C(=O)N(Cc4ccc(I)cc4)c4ccccc43)[C@H]2C)cc1 | 1.3 | -3.76 | 0.878 | 0.186 | 0.426 | -0.0472 | -0.304 | -0.503 | 0.224 | 0.308 | -0.145 | 0.26 (inactive) | 0.0676 | -0.133 | 0.284 | 0.583 | -0.098 | 1 | 1.35 | 0.957

Source: PubChem BioAssay
